# Out of some 6,200 compounds screened, about 2,900 (47%) were called active. Rule as the data show it: active = inhibition above about 50%; inactive = the rest. So high a share suggests a set chosen from earlier hits. The list shows a part of the results.
# Assay: Mycobacterium tuberculosis growth inhibition, primary screen (AID 1259343)
# Details: inhibition: at 10 µM, hits give high values; outcome: 10 uM
row,SMILES,inhibition
1,CC(=O)Nc1sc2c(c1-c1nc3ccccc3s1)CCN(C(C)C)C2,68.3% (active)
2,Cc1csc(SCc2cc(=O)c(OC(=O)c3ccc(C)c(C)c3)co2)n1,-15% (inactive)
3,O=C(NCCc1ccc(C(F)(F)F)cc1)C1=COCCO1,28.4% (inactive)
4,COc1ccc(COc2ccccc2NC(C)=O)cc1Br,36.3% (inactive)
5,CCCCC(CC)CN=C(N)NC(N)=NCCCCCCN=C(N)NC(N)=NCC(CC)CCCC (stereo unspecified),94.5% (active)
6,O=C(NC(=S)Nc1cc(Cl)c(Cl)cc1Cl)C1CC1,82.6% (active)
7,O=C(CC1C=CCC1)Nc1nc2c(Cl)c(Cl)ccc2s1 (stereo unspecified),48.5% (inactive)
8,Cc1ccc(C=NNC(=O)NC2CCCCC2)o1,-14.7% (inactive)
9,O=C(Cc1ccccc1)N1CCC(Cc2ccc(-c3ccccc3)cc2)CC1,72.6% (active)
10,N#Cc1cccc(C(=O)NCc2cccnc2OC2CCCC2)c1,-4.09% (inactive)
11,O=S(=O)(c1ccc(Cl)s1)N1CCN(c2ccnc3cc(Cl)ccc23)CC1,9.81% (inactive)
12,CC(C)c1cc(=O)[nH]c(-n2nc(-c3cccs3)cc2NC(=O)Cc2ccc(F)cc2)n1,6.65% (inactive)
13,O=C(Nc1nc2c(Br)cccc2s1)Nc1c(F)cccc1F,28.4% (inactive)
14,COc1ccc(CN(Cc2ccco2)CC(O)COc2ccc(Cl)cc2)cc1 (stereo unspecified),6.76% (inactive)
15,O=C(Nc1ccsc1C(=O)O)c1ccc(Br)cc1,82.5% (active)
16,CN(C)CCCNc1cc(C(C)(C)C)nc2c(-c3ccccc3)cnn12,74% (active)
17,c1ccc(CCc2cn(CC3COc4ccccc4O3)nn2)cc1 (stereo unspecified),55.8% (active)
18,CCOc1ccc(-c2ccc(=O)n(Cc3ccc(F)cc3)n2)cc1,90.8% (active)
19,CCC(NC(=O)Nc1ccc(-c2csnn2)cc1)c1nccs1 (stereo unspecified),-4.07% (inactive)
20,O=S(=O)(c1cccc(Cl)c1Cl)N1CCc2sccc2C1,17.2% (inactive)
21,COc1ccc(C2C(C(=O)c3ccccc3)C(O)(C(F)(F)F)N(C)C(=O)N2C)cc1 (stereo unspecified),-22.5% (inactive)
22,CN=c1scc(-c2ccco2)n1N=Cc1c(O)ccc2ccccc12,54.4% (active)

row,SMILES,inhibition
1,O=S(=O)(Nc1cc(F)ccc1F)c1cccc(Br)c1,103% (active)
2,CC(C)Oc1ccc(-c2cc(C(=O)NN=Cc3cccs3)[nH]n2)cc1,68.8% (active)
3,COc1ccc(CN2N=NC3C(=O)N(c4ccc(OC)c(Cl)c4)C(=O)C32)cc1 (stereo unspecified),83.8% (active)
4,CC(C)(C)n1nc(C2CC2)cc1C(=O)NCC1Cc2ccccc2O1 (stereo unspecified),-7.17% (inactive)
5,Cc1ccc(-n2cc(CN(C)Cc3cccnc3)c(-c3ccc(F)cc3)n2)cc1,46.4% (inactive)
6,O=[N+]([O-])c1ccc(NS(=O)(=O)Cc2ccccc2)cc1,73.9% (active)
7,Cc1ccc(Oc2ncccc2CNc2ncccn2)c(F)c1F,23.9% (inactive)
8,OC(c1ccccc1)C1CCN(c2cncc(Cl)n2)CC1 (stereo unspecified),44.6% (inactive)
9,COCCOc1ccc(CNS(=O)(=O)c2ccc(F)c(Cl)c2)cc1,30.9% (inactive)
10,Fc1ccc(-c2cnn3c(NCc4cccc(Cl)c4)ccnc23)cc1Cl,57.7% (active)
11,CC(=O)NCCC1CCCCN1C(=O)Nc1ccc(Oc2ccccc2)cc1 (stereo unspecified),83.9% (active)
12,N#CC1(c2ccccc2)CCC2(CC1)N=C(N)Nc1nc3cc4c(cc3n12)OCCCO4 (stereo unspecified),45.8% (inactive)
13,Cc1ccc(C2=NN(C(=O)CN3CCc4ccccc4C3)C(c3ccccc3C)C2)c(C)c1 (stereo unspecified),40.4% (inactive)
14,Cc1cc(NC(=O)COC(=O)c2ccoc2)ccc1Br,68.6% (active)
15,O=C(Nc1nccn1CC1CC1)c1cc(F)c(Cl)cc1Cl,94.8% (active)
16,COc1ccc(-c2noc(COc3cccc4c3OCCO4)n2)cc1,51.6% (active)
17,Oc1cc(-c2cccc3c2Sc2ccccc2S3)cc2c1OCCNC2,22% (inactive)
18,CCCc1cc(=O)[nH]c(-n2nc(C)cc2NC(=O)c2ccc(OC)cc2)n1,-40.9% (inactive)
19,CN1CC2([N+](=O)[O-])C=C(Oc3ccc(F)cc3)CC([N+](=O)[O-])(C1)C2 (stereo unspecified),94.6% (active)
20,O=C1CNC(=S)N1c1ccc(Cl)cc1,-2.04% (inactive)
21,Clc1ccc(-c2nc(-c3ccccn3)no2)cc1,79.7% (active)
22,CN(Cc1ccccc1)C(=O)c1ccc(Nc2nc(C(N)COCc3ccccc3)cs2)nc1 (stereo unspecified),97.6% (active)

row,SMILES,inhibition
1,CCOC(=O)CCCCCCCCCCCCC1C=CCC1 (stereo unspecified),-30.7% (inactive)
2,COc1cccc(NC(=O)c2c[nH]c3c(c(C)nn3-c3ccccc3)c2=O)c1,90.4% (active)
3,COc1cccc(NC(=O)N2CCN(CCCOC(c3ccc(Cl)cc3)c3ccc(Cl)cc3)CC2)c1,15.9% (inactive)
4,CC(C)Oc1ncc(C(=O)N2CCc3ccc(O)cc3C2)cc1Cl,33.5% (inactive)
5,Cc1ccc(F)c(OCC2CN(CC(C)O)CCO2)c1 (stereo unspecified),102% (active)
6,Cc1nn(C(=O)C(C)N2C(=O)c3ccccc3C2=O)c(C)c1Br (stereo unspecified),14.3% (inactive)
7,Clc1ccc(-c2csc(NCC3CCCO3)n2)c(Cl)c1 (stereo unspecified),77.3% (active)
8,COc1ccc(CC(N)c2csc(Nc3nncc4ccccc34)n2)cc1 (stereo unspecified),91.7% (active)
9,O=C1CC(NC(=O)C(F)(F)F)=NN1c1ccccc1,70.9% (active)
10,O=C(Nc1nc(C2CC2)cs1)c1cc2ccccc2cc1O,11.4% (inactive)
11,CCC(C)(C)NC(=O)c1ccc2c(c1)S(=O)(=O)c1ccccc1C2=O,14.8% (inactive)
12,COc1ccc(N2C(=O)C3N=NN(Cc4ccccc4C)C3C2=O)cc1Cl (stereo unspecified),-10.3% (inactive)
13,Cc1nc2sc(C)c(C)n2c(=O)c1NC(=O)c1ccc(-c2ccccc2)cc1,34.6% (inactive)
14,CCCSc1nnc(SCC(=O)Nc2nc(C)cs2)s1,90.9% (active)
15,O=[N+]([O-])c1cc(NC(=S)NC2CCCCC2)ccc1Cl,99.3% (active)
16,Cc1cccc(OCCN(C)C(=O)/C=C/c2ccc3c(c2)OCO3)c1,34.9% (inactive)
17,CC(C)CN(CCC(=O)O)c1nc(-c2ccccc2Cl)nc2ccccc12,37.1% (inactive)
18,CC(C)CC(N)c1csc(Nc2ccc(C(F)(F)F)cn2)n1 (stereo unspecified),91.8% (active)
19,C=CCSc1nnc(-c2sc3ccccc3c2Cl)o1,66.8% (active)
20,CC(C)c1ccc(-n2nnnc2SC(C)c2nnc(-c3ccc([N+](=O)[O-])cc3)o2)cc1 (stereo unspecified),18.5% (inactive)
21,Fc1ccccc1-c1nnc(SCc2ccccc2Br)o1,1.69% (inactive)
22,CCc1c(C)nc(-n2nc(C)cc2NC(=O)c2ccccc2[N+](=O)[O-])[nH]c1=O,81.9% (active)

# From PubChem BioAssay AID1259343 (VanderVen Lab, College of Veterinary Medicine, Cornell …, 2017)
